24 compounds from PubChem BioAssay (EPA / NIEHS) can be followed below.

Assay [1] can be described thus: BSK_hDFCGF_SRB: Viability Assessment in the BioMAP Diversity Plus: hDFCGF Assay (AID 2283061).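 Also: cells exposed to compound for 24 h before the read.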 The note with it: primary human foreskin fibroblasts. An outline of the steps: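 Primary human foreskin fibroblasts; 24 h post-dose; fixed 10% TCA, stained 0.1% SRB, A560 read; total protein as overt cytotoxicity measure; curves fit bidirectionally vs DMSO control.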
Read-out in assay [2]: Monokine induced gamma interferon (MIG), CXCL9 (gene 4283)
As to the kind of experiment: BSK_hDFCGF_MIG: BioMAP Diversity Plus: hDFCGF Assay for Monokine induced gamma interferon (MIG) Biomarker Activity (AID 2283063). The note with it: primary human foreskin fibroblasts; actives raise or lower the signal. An outline of the steps:
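Fibroblasts (human foreskin, primary) dosed, 24 h, MIG by ELISA; fit bidirectional vs DMSO.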

Read-out in assay [3]: Vascular cell adhesion molecule 1 (VCAM1), VCAM1 (gene 7412)
As to the kind of experiment: BSK_hDFCGF_VCAM1: BioMAP Diversity Plus: hDFCGF Assay for Vascular cell adhesion molecule 1 (VCAM1) Biomarker Activity (AID 2283065).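 As to AC50: VCAM-1 protein level quantified by ELISA after 24 h chemical exposure.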 The settings on record: primary human foreskin fibroblasts; actives raise or lower the signal. An outline of the steps: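 ELISA read-out of VCAM-1 on human skin fibroblasts, 24 h post-dose; gain or loss of signal fitted bidirectionally against DMSO baseline.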

Read-out in assay [4]: Plasminogen activator inhibitor-1 (PAI1), SERPINE1 (gene 5054)
As to the kind of experiment: BSK_hDFCGF_PAI1: BioMAP Diversity Plus: hDFCGF Assay for Plasminogen activator inhibitor-1 (PAI1) Biomarker Activity (AID 2283066). The note with it: primary human foreskin fibroblasts; actives raise or lower the signal. A digest of the protocol: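 Primary dermal fibroblasts (human foreskin), hDFCGF system; compound 24 h; PAI-1 by ELISA; bidirectional fit vs DMSO control.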

Read-out in assay [5]: Intercellular Adhesion Molecule 1 (ICAM1), ICAM1 (gene 3383)
As to the kind of experiment: BSK_KF3CT_ICAM1: BioMAP Diversity Plus: KF3CT Assay for Intercellular Adhesion Molecule 1 (ICAM1) Biomarker Activity (AID 2283067). The settings on record: primary human keratinocytes with fibroblasts; actives raise or lower the signal. An outline of the steps: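 ELISA readout of ICAM-1; KF3CT human skin co-culture (keratinocytes + foreskin fibroblasts), 24 h post-dose; gain/loss fit vs DMSO baseline.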

Assay [6] is described as follows: BSK_KF3CT_SRB: Viability Assessment in the BioMAP Diversity Plus: KF3CT Assay (AID 2283069).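 Also: total protein by sulforhodamine B staining as a cytotoxicity measure; read 24 h after compound addition.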 The settings on record: primary human keratinocytes with fibroblasts. A digest of the protocol: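 Keratinocytes co-cultured with foreskin fibroblasts (human primary); chemical added, 24 h; fix 10% TCA, stain 0.1% SRB, A560. Bidirectional fit vs DMSO.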
Read-out in assay [7]: Interleukin-1 alpha (IL1a), IL1A (gene 3552)
The assay is described as follows: BSK_KF3CT_IL1a: BioMAP Diversity Plus: KF3CT Assay for Interleukin-1 alpha (IL1a) Biomarker Activity (AID 2283070). The settings on record: primary human keratinocytes with fibroblasts; actives raise or lower the signal. A digest of the protocol:
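Chemicals were dosed onto co-cultured human keratinocytes and foreskin fibroblasts, IL-1a was quantified by ELISA at 24 h, and activity was fitted in both directions relative to DMSO controls.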

Read-out in assay [8]: TIMP metallopeptidase inhibitor 1 (TIMP1), TIMP1 (gene 7076)
As to the kind of experiment: BSK_hDFCGF_TIMP1: BioMAP Diversity Plus: hDFCGF Assay for TIMP metallopeptidase inhibitor 1 (TIMP1) Biomarker Activity (AID 2283062). The note with it: primary human foreskin fibroblasts; actives raise or lower the signal. A digest of the protocol: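 ELISA readout of TIMP-1 from human dermal foreskin fibroblast cultures 24 h post-dosing. Curves were fitted in both directions against DMSO baseline, with SRB total-protein staining in parallel cultures as a cytotoxicity check.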

“And” between values parts separate entries of the source, which are not always exact repeats. Equal entries are not always repeated. The source made the active and inactive calls. The calls were made as follows: active = hit-call score of the fitted dose curve at least 0.9, where 1 is the maximum; inactive = score below 0.9.

With `CCOC(=O)C=Cc1ccccc1`, the outcome in assay [1], in assay [2], in assay [3], in assay [4], in assay [5] and in assay [6] was inactive. The outcome in assay [7] was inactive.

With `CC1=CC(C)C(C=O)C(C)C1` (stereo unspecified) (tested in a mixture with another compound), the result in assay [1], in assay [8], in assay [3], in assay [4], in assay [5] and in assay [6] was inactive. For the same compound, the outcome in assay [7] was inactive.

As for `CC(C)(C)c1cccc(O)c1`, the outcome in assay [1], in assay [3], in assay [4], in assay [5], in assay [6] and in assay [7] was inactive.

Take `CCCCCCCCCC(=O)OCC`: the result in assay [1], in assay [5], in assay [6] and in assay [7] was inactive. In addition, the AC50 in assay [3] was 31.9 µM (active); in assay [4], 31.4 µM (active).

As for `CC(C)CCCC(C)(C)O`, the outcome in assay [1], in assay [3], in assay [4], in assay [5], in assay [6] and in assay [7] was inactive.

On to `CCC(=O)OCC=Cc1ccccc1`, for which the outcome in assay [1], in assay [3], in assay [4], in assay [5], in assay [6] and in assay [7] was inactive.

Take `O=C(O)C(F)(F)C(F)(F)C(F)(F)C(F)(F)C(F)(F)C(F)(F)C(F)(F)C(F)F`: the AC50 in assay [1] was 20.1 µM (active) and 15.8 µM (active). In addition, the outcome in assay [3], in assay [4], in assay [5], in assay [6] and in assay [7] was inactive.

With `CCCCN(CCO)CCO`, the outcome in assay [1], in assay [3], in assay [4], in assay [5], in assay [6] and in assay [7] was inactive.

`C=C(C)C(=O)OCCC(F)(F)C(F)(F)C(F)(F)C(F)(F)C(F)(F)C(F)(F)C(F)(F)C(F)(F)F`: the result in assay [1], in assay [3], in assay [4], in assay [5], in assay [6] and in assay [7] was inactive.

For the compound `CC1(C)[C@H](C=C(Cl)Cl)[C@H]1C(=O)OCc1cccc(Oc2ccccc2)c1`, the result in assay [1], in assay [3], in assay [4], in assay [5], in assay [6] and in assay [7] was inactive.

In the case of `O=C1OC2(c3ccc(O)cc3Oc3cc(O)ccc32)c2ccccc21`, the result in assay [1], in assay [3], in assay [4], in assay [5], in assay [6] and in assay [7] was inactive.

With `CC(=O)CCC=C(C)CCC=C(C)C`, the outcome in assay [1], in assay [3], in assay [4], in assay [5], in assay [6] and in assay [7] was inactive.

Take `CCn1cc(C(=O)O)c(=O)c2ccc(C)nc21`: the result in assay [1], in assay [3], in assay [4], in assay [5], in assay [6] and in assay [7] was inactive.

In the case of `COC(=O)c1ccc(C(=O)OC)cc1`, the result in assay [1], in assay [3], in assay [4], in assay [5], in assay [6] and in assay [7] was inactive.

`CC(=O)c1ccc(C)cc1`: the outcome in assay [1], in assay [3], in assay [4], in assay [5], in assay [6] and in assay [7] was inactive.

Regarding `COc1ccccc1NC(=O)CC(C)=O`, the outcome in assay [1], in assay [3], in assay [4], in assay [5], in assay [6] and in assay [7] was inactive.

As to `C#C[C@]1(O)CC[C@H]2[C@@H]3CCc4cc(O)ccc4[C@H]3CC[C@@]21C`, the outcome in assay [1], in assay [3], in assay [4], in assay [5], in assay [6] and in assay [7] was inactive.

As for `C[C@]12CC[C@@H]3c4ccc(O)cc4CC[C@H]3[C@@H]1CC[C@@H]2O`, the outcome in assay [1], in assay [4], in assay [5], in assay [6] and in assay [7] was inactive. For the same compound, the AC50 in assay [3] is 20 µM (active).

Regarding `CCCO[Si](OCCC)(OCCC)OCCC`, the result in assay [1], in assay [3], in assay [4], in assay [5], in assay [6] and in assay [7] was inactive.

For `C=CC(=O)OCC(CO)(COC(=O)C=C)COC(=O)C=C`, the AC50 in assay [1] was 0.0163 µM (active); in assay [3], 0.0263 µM (active); in assay [4], 0.0266 µM (active); in assay [5] it was 0.682 µM (active); in assay [6], 0.592 µM (active); in assay [7] it was 0.517 µM (active).

As to `c1ccc(Sc2ccccc2)cc1`, the AC50 in assay [1] was 39 µM (active); in assay [3] it was 33.2 µM (active); in assay [4], 20 µM (active); in assay [6], 35.5 µM (active); in assay [7], 30.8 µM (active). Further, the result in assay [5] was inactive.

Take `C=C1CC/C=C(\C)CC[C@@H]2[C@@H]1CC2(C)C`: the AC50 was 27.7 µM (active) in assay [1]; 28 µM (active) in assay [3]; 31.2 µM (active) in assay [4]; 30.3 µM (active) in assay [5]; 28.1 µM (active) in assay [6]; 29.6 µM (active) in assay [7].

For `CCCCCCCCCCCCS`, the AC50 in assay [1] was 11.7 µM (active); in assay [3], 7.26 µM (active); in assay [4], 10.8 µM (active); in assay [6], 32.9 µM (active); in assay [7] it was 20 µM (active). Besides, the result in assay [5] was inactive.

With `Nc1ccc(N)c([N+](=O)[O-])c1`, the outcome in assay [1], in assay [3], in assay [4], in assay [5], in assay [6] and in assay [7] was inactive.
